# From PubChem BioAssay
# Sfp inh: qHTS Assay for Inhibitors of Bacillus subtilis Sfp phosphopantetheinyl transferase (PPTase); Potency, µM, usual class: inhibitors; Biochemical Sfp PPTase activity, qHTS; 310,000 tested, 3.5% active; 4'-phosphopantetheinyl transferase ffp (Bacillus subtilis), Q9F4F7;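 further: the enzyme is Sfp with the accession as filed and its product quenches rhodamine fluorescence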
#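 Buffer: 50 mM Hepes-Na pH 7.6, 10 mM MgCl2, 0.01% Nonidet P-40, 0.01% BSA. Enzyme 15 nM, pre-exposed to compound 15 min; substrates then added and fluorescence change tracked over 30 min.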
# VDR inh: Inhibitors of the vitamin D receptor (VDR): qHTS; Vitamin D3 receptor (Homo sapiens), P11473; VDR-SRC2-3 peptide fluorescence polarization, 2 h; Potency, µM, most hits filed as inhibitors; 400,000 tested, 0.93% active
# Target sequence (P11473 whole entry, looked up): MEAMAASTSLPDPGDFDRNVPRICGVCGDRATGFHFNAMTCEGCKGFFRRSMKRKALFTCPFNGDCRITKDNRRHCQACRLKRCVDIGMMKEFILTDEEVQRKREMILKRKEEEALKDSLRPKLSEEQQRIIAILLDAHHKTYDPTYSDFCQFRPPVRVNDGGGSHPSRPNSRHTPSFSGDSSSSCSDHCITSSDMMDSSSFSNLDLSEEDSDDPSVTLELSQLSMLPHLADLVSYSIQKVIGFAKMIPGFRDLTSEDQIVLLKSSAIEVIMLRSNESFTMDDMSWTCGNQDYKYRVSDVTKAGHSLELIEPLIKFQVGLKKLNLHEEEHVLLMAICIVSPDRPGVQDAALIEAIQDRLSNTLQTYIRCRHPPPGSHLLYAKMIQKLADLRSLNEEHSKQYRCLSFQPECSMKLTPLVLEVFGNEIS
#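 Fluorescence polarization assay of small-molecule disruption of VDR binding to coregulator peptide SRC2-3. Compounds and controls pin-transferred, then read after 2 h incubation at ambient room temperature.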
# G9a inh: qHTS Assay for Inhibitors of Histone Lysine Methyltransferase G9a | Histone-lysine N-methyltransferase EHMT2 (Homo sapiens), Q96KQ7 | G9a H3K9 monomethylation, AlphaScreen, 2 h | Potency, µM (titrated, usually from 102 µM), hits mostly inhibitors | 350,000 tested, 8.8% active | AID 504332, 2011; further: nearly all actives have a fitted effect of over 75% in size
#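 Readings reflect AlphaScreen signal from monomethyl-H3K9 antibody detection. HMT at 20 nM; substrate b-H3K9 500 nM; cofactor SAM 20 uM; 2 h RT reaction; compounds tested as titrations in qHTS with 15 min preincubation.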
# ALOX12 inh: Primary qHTS assay for inhibitors of human arachidonate 12S-lipoxygenase (ALOX12): Round 2 | Polyunsaturated fatty acid lipoxygenase ALOX12 (Homo sapiens), P18054 | purified 12hLO, xylenol orange hydroperoxide absorbance | Potency, µM (highest dose often 108 µM), actives largely listed as inhibitors | 580,000 tested, 1.1% active | AID 1671190, 2021
#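 Purified human 12hLO at 150 nM in 25 mM Hepes, 0.01% Triton X-100, pH 7.0, preincubated 15 min at room temperature with compound. Reaction started with 40 uM arachidonic acid, 30 min at room temperature. Hydroperoxide measured by Fe-xylenol orange, 573/405 nm absorbance ratio.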
# Glioma ERSR ind: qHTS for Inducers of the Endoplasmic Reticulum Stress Response (ERSR) in Human Glioma: qHTS; U87-MG GRP78 promoter luciferase reporter, 16 h; Potency, µM, hits mostly activators; 420,000 tested, 0.02% active; AID 602332, 2012; further: series mostly up to about 76 µM; nearly all actives have a fitted effect of over 35% in size
#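 ERSR induction read as luciferase luminescence (Bright-Glo, 10 min at room temperature) in stably transfected human U87-MG glioma cells exposed to compounds for 16 h, using GRP78 as sensor.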
# A number is an active result; n = inactive; u = inconclusive; x = no result given; [ ] = another dose, or the depositor's remark. The full list was thinned out, with hits kept by preference. The call rests on the fitted dose curve; in most records, active means well fitted curve in the direction sought with a large enough effect; inconclusive means small, poorly fitted or top-dose-only effect, or another doubt; inactive means no such curve, though single readings can be large; an effect the other way counts as inactive or inconclusive.
SMILES,Sfp inh,VDR inh,G9a inh,ALOX12 inh,Glioma ERSR ind
CCOC(=O)c1c(NC(=O)CNCCOC)sc2c1CCCC2,n,n,n,n,n
Cc1ccc(CNC(=O)c2ccc(N3CCC4(CC3)CC(c3ccccc3)=NO4)c([N+](=O)[O-])c2)cc1,n,n,70.8µM,n,n
COc1ccccc1CN1CCN(C(=O)c2ccco2)CC1,n,n,22µM,u,n
CCN(CC)CCN(C(=O)c1ccc2ccccc2c1)c1nc2ccc(F)cc2s1,n,n,44.7µM,u,n
COc1ccc2c(c1)Cc1sc(NC(=O)c3cccc(F)c3)nc1-2,x,n,n,n,n
COc1ccc(C(O)c2nccc3cc(OC)c(OC)cc23)cc1OC (stereo not drawn),n,n,3.55µM,n,n
CCn1c(-c2nn(C)c(C)c2Cl)n[nH]c1=S,n,n,2.24µM,n,n
O=C(CSc1ccc(Cl)cc1)Nc1cc(Cl)ccc1N1CCOCC1,x,x,x,n,x
Cc1cc(C)cc(NC(=O)NCc2nc(-c3ccccc3)oc2C)c1,x,x,x,n,x
COc1cc(OC)cc(C(=O)N2CCC(N3CCN(c4ccccc4OC)CC3)CC2)c1,n,n,7.94µM,u,n
CCOc1ccc2c(n1)CCN(C(=O)Cc1ccc(C)cc1)C2,x,x,x,n,x
Fc1ccc(C2=Nc3ccc(Cl)cc3NC(c3cccs3)=N2)cc1,x,x,x,n,x
Brc1ccc(-c2nc(-c3cccnc3)no2)cc1,x,x,x,n,x
COc1ccccc1NC(=O)CC1Nc2ccccc2NC1=O (stereo not drawn),n,n,u,n,n
CC(=O)N1CCC[C@@]2(CCN(C(=O)Nc3cccc(C#N)c3)C2)C1,n,n,n[12.7 µM],n,n
COc1ccccc1NS(=O)(=O)c1ccc2oc(SCCOc3ccc(F)cc3)nc2c1,x,x,x,n,x
CCC1(C(O)(C#CCN2CCCCC2)c2ccccc2)CCCC1 (stereo not drawn),x,x,x,n,x
S=C(NCCc1ccccc1)N/N=C/c1c(Cl)cccc1Cl,n,n,n,40µM,n
COc1ccc2[nH]cc(CCNc3cc(-c4ccc5c(c4)OCO5)ncn3)c2c1,n,u,n[0.501 µM],u,n
CC(C)(C)C(=O)N1CCN(c2ccc([N+](=O)[O-])cc2-n2cccc2)CC1,n,n,n,u,n
Cc1ccc(C)c2c1NC(C(=O)O)C1CC=CC21 (stereo not drawn),x,n,x,x,n
COC(=O)CSc1nnc(-c2ccco2)n1Cc1ccco1,22µM,n,u,n,n
Cc1ccc(C2CC(=O)NC(SCCC(C)C)=C2C#N)cc1 (stereo not drawn),45µM,n,32µM,u,n
CCOC(=O)c1ccc(N/N=C/c2cc(Br)cc([N+](=O)[O-])c2O)cc1,n,n,0.562µM,u,n
CCCNC(=O)NC(=O)CN(C)c1ccccc1,x,x,x,n,x
SMILES,Sfp inh,VDR inh,G9a inh,ALOX12 inh,Glioma ERSR ind
CCOC(=O)C(=O)Nc1ccc(N(C)C(C)=O)cc1,x,x,x,n,x
COc1cccc(C(c2sc3nc(-c4ccco4)nn3c2O)N2CCC(O)CC2)c1 (stereo not drawn),x,n,u,n,n
CCOc1cc(N2CCOCC2)c(OCC)cc1NC(=O)CSc1ccccc1C(=O)O,x,n,7.9µM,u,n
Cc1ccc(C(=O)Oc2cc(-c3ccc4c(c3)OCO4)cc(=O)c3c(C)oc(C)c23)cc1,x,n,u,u,n
CCN(CC)c1ccc(NC(=O)CC2Oc3ccccc3NC2=O)c(C)c1 (stereo not drawn),u,n,10µM,n,n
CCC(C)NC(=O)C1=Cc2sc3c(c2CS1)CCCC3 (stereo not drawn),x,x,x,14.1µM,x
COc1ccc(/C=C/C(=O)N(CCC(N)=O)c2ccccc2)cc1S(=O)(=O)N1CCOCC1,x,n,50µM,n,n
CC1(C)CC(NC(=O)c2ccccc2C(=O)NC2CC(C)(C)NC(C)(C)C2)CC(C)(C)N1,n,n,n,n,n
C=CCn1c(-c2oc3nc(-c4ccccc4)cc(-c4ccccc4)c3c2N)n[nH]c1=S,n,n,32µM,u,n
OC(c1cccc(Cl)c1)c1nccc2ccccc12 (stereo not drawn),n,n,40µM,u,n
O=C(O)c1cccc2c(Cl)cccc12,x,x,x,n,x
COc1cc(/C=N/NC(=O)c2cccc([N+](=O)[O-])c2)ccc1OCc1ccccc1,n,n,n,n,n
CC(C)CCNc1c(-c2cccs2)nc2ccccn12,n,n,44.7µM,n,n
